# From PubChem
# Shown are actives, neighbours in structure and some others; about 12% of the full set was active somewhere.
# HP1b binding inh: inhibitors of HP1-beta chromodomain binding to methylated histone tails; P83916; AlphaScreen HP1-beta / biotin-H3K9me3 peptide binding; Potency, µM (doses to about 114 µM), without a hit: top-dose activity change, negative = inhibition, most hits filed as inhibitors; hit rate 0.56% among 390,000; AID 540317; further: nearly all actives have a fitted effect of over 70% in size
#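 Compound inhibition of the preformed complex between 50 nM HP1-beta and 50 nM biotinylated H3K9me3 peptide was read by AlphaScreen. Buffer was PBS pH 7.4 with 0.01% Tween-20. Incubations ran 30 min at room temperature, with 10 ug/mL donor/acceptor beads.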
# L3MBTL1 block: blocks human L3MBTL1; Q9Y468; AlphaScreen L3MBTL1–H3K9me1 peptide binding; Potency, µM (titrated, usually from 57.1 µM), for inactives: top-dose activity, negative = inhibition, most hits filed as inhibitors; hit rate 0.66% among 230,000; AID 485360; further: on the % scale 0 is the no-effect control and ±100 the full control effect; nearly all actives have a fitted effect of over 60% in size
# Target sequence (Q9Y468 whole entry, looked up): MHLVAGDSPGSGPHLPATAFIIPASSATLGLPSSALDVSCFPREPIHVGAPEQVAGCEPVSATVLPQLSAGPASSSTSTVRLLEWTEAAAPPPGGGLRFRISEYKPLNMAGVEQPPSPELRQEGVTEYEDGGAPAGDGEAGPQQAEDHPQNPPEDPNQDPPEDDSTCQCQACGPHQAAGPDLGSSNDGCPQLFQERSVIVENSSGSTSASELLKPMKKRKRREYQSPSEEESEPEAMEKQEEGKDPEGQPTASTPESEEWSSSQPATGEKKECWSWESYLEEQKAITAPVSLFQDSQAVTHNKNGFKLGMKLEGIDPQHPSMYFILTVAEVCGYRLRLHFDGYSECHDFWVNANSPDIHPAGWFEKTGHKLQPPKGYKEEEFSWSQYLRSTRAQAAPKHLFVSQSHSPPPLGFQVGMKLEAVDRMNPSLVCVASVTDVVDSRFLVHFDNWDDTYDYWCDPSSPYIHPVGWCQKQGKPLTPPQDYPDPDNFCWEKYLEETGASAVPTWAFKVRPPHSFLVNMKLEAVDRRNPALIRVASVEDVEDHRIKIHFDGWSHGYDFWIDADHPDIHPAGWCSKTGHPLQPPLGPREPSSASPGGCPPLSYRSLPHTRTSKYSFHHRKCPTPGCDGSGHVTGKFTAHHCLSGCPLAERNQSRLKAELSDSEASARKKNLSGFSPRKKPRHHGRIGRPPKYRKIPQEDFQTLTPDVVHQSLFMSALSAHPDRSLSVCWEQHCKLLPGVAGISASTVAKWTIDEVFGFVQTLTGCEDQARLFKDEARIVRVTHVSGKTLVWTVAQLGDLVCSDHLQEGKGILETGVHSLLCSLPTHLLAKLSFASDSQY
#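 AlphaScreen assay: L3MBTL1 (50 nM final) was preincubated 30 min at room temperature with biotinylated H3(1-15)K9me1 peptide (75 nM final), then 30 min with library compounds; streptavidin donor and nickel chelate acceptor beads (10 ug/mL final) added, 30 min dark.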
# Sfp inh: blocks B. subtilis Sfp PPTase activity. Biochemical Sfp PPTase activity, qHTS. Potency, µM, for inactives: largest response in the series, negative = inhibition, actives largely listed as inhibitors. hit rate 3.5% among 310,000;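 further: the enzyme is Sfp with the accession as filed and its product quenches rhodamine fluorescence; 0% = enzyme reaction without inhibitor and -100% = no enzyme wells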
#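 Fluorescence-quenching assay: 15 nM Sfp-PPTase preincubated 15 min at room temperature with compound, then 5 uM rhodamine-CoA and 12.5 uM BHQ-2-labelled YbbR peptide added. Fluorescence (ex 525/em 598 nm) read at start and after 30 min; difference gives rate.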
# G9a block: blocks human histone lysine methyltransferase G9a; Q96KQ7; G9a H3K9 monomethylation, AlphaScreen, 2 h; Potency, µM (series often up to 102 µM), inactives show at the top dose activity, negative = inhibition, usual class: inhibitors; hit rate 8.8% among 350,000; AID 504332; further: on the % scale 0 is the no-effect control and ±100 the full control effect; nearly all actives have a fitted effect of over 75% in size
#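 Methyltransferase reactions run at room temperature for 2 h (20 nM enzyme, 500 nM biotin-H3K9 peptide, 20 uM SAM) after a 15 min compound preincubation; product detected by AlphaScreen beads and anti-H3K9me1 antibody.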
# JMJD2A Tudor: inhibitors of human JMJD2A Tudor domain; O75164; AlphaScreen JMJD2A-Tudor / H3K4me3 peptide binding; Potency, µM (series often up to 114 µM), inactives show at the highest dose activity change, negative = inhibition, hits mostly inhibitors; hit rate 4.4% among 390,000; further: on the % scale 0 is the no-effect control and ±100 the full control effect; nearly all actives have a fitted effect of over 50% in size
# BAZ2B inh: inhibitors of human BAZ2B bromodomain | Q9UIF8 | AlphaScreen BAZ2B-H3K14Ac peptide displacement | Potency, µM (highest dose often 114 µM), without a hit: at the top dose activity change, negative = inhibition, most hits filed as inhibitors | hit rate 4.4% among 360,000 | AID 504333; further: on the % scale 0 is the no-effect control and ±100 the full control effect; nearly all actives have a fitted effect of over 60% in size
#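 Protein-peptide AlphaScreen: BAZ2B 50 nM, b-H3K14Ac 50 nM, 1x PBS pH 7.4 + 0.01% Tween-20. Preincubation 30 min RT; cpd 30 min RT (top 110 uM); beads 20 min RT, light-protected.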
# The depositor's hits bear a star; ? = inconclusive; / = no result given; ! = not active in a repeat; [ ] = dose if it differs, or a comment. The call rests on the fitted dose curve; in most records, active means well fitted curve in the direction sought with a large enough effect; inconclusive means small, poorly fitted or top-dose-only effect, or another doubt; inactive means no such curve, though single readings can be large; an effect the other way counts as inactive or inconclusive. Potency means the concentration at half of the fitted maximal effect.
SMILES,HP1b binding inh,L3MBTL1 block,Sfp inh,G9a block,JMJD2A Tudor,BAZ2B inh
COc1ccccc1NC(=S)NC(=O)/C=C/c1cccs1,-22.4%,/,2.9%,44.7µM*,-11.3%,/
Cc1cc(NC(=O)CSc2nnc(Cc3cccn3C)n2CCc2ccccc2)no1,-6.8%,-8.9%,-10.8%,6.1%,-23.4%,?
O=C(Nc1cccc(C(F)(F)F)c1)c1cccc(NS(=O)(=O)c2ccc(O)c(C(=O)O)c2)c1,-0.8%,/,9.0%,?,56.2µM*,-17.7%
O=C(OCC(=O)N1CCCCCC1)c1ccc(Cl)c(S(=O)(=O)N2CCCC2)c1,?,-23.8%,-9.9%,6.8%,20µM*,/
Cc1ccc(C)c(Nc2ccc3nonc3c2[N+](=O)[O-])c1,?,/,-1.0%,?,-35.8%,?
CN1CCc2c(sc3nc(SCC(=O)NCc4ccco4)n(-c4ccccc4)c(=O)c23)C1,40.3%,/,-0.2%,44.7µM*,-13.6%,?
CCn1cc(C(=O)OCC(=O)Nc2cccc(Cl)c2C)c(=O)c2ccc(C)nc21,10.2%,/,/,-45.5%[59 µM],-12.6%,1.9%
CCOC(=O)c1[nH]c(C)c(C(=O)NCc2cccnc2)c1C,50.2%,/,-1.4%,35.5µM*,-15.7%,12.8%
Cc1ccc(-n2c(Cc3cccn3C)nnc2SCC(=O)Nc2ccc3c(c2)OCO3)cc1,?,-15.2%,-2.4%,?,44.7µM*,44.7µM*
COc1ccc(NC(=O)CN2CCN(CC(=O)Nc3ccccc3F)CC2)c(OC)c1,41.8%,-5.4%,4.4%,31.6µM*!,-10.8%,9.3%
C=C1c2ccccc2O[C@H](C(=O)OCC)C1OC (mixture of isomers),/,/,4.6%,-27.4%,/,/
CCN(CC)CCOC(=O)c1ccc(N/C=C(/C#N)c2nc(-c3cccc(OC)c3)cs2)cc1,10.6%,/,?,28.2µM*,-11.4%,?
CCC1(c2ccc(Cl)cc2)NC(=S)N(c2ccc(C)c(C)c2)N1 (centres undefined),15.3%,-12.6%,-10.4%,17.8µM*,-26.4%,-25.7%
CCN(CC)S(=O)(=O)c1ccc2c(c1)N(CC(=O)N1CCN(c3ccc(F)cc3)CC1)C(=O)CO2,13.3%,-0.3%,/,10.2%[12.7 µM],-14.7%,2.1%
NC(=O)CC(NC(=O)c1cccc(Br)c1)c1ccc(NC2CCCCCCCCCCC2)c([N+](=O)[O-])c1 (centres undefined),20.2%,4.5%,-3.7%,70.8µM*,-9.8%,-34.2%
CC(=O)c1sc2nc(C)c3c(c2c1N)CCCC3,85.2%,15.4%,?,6.0%,22.4%,-13.9%
Cc1ccc(/C=c2\sc3n(c2=O)CN(c2ccc(Br)cc2)CN=3)o1,-32.4%,1.2%,10µM*,8.91µM*,-4.6%[11.4 µM],-22.1%
C=CCN1C=C2C(=O)C(C)(OC(=O)c3cccs3)C(=O)C=C2C=C1CCCC(=O)OC (centres undefined),11.2%,/,0.2%,-6.0%[12.7 µM],-28.6%,79.4µM*
CCn1c(=O)n(CC)c2cc(N3CCCC3)c(NC(=O)c3ccc(F)cc3)cc21,26.1%,/,-19.2%,44.7µM*,-21.0%,?
COc1ccccc1CCC(=O)Nc1ccc(S(=O)(=O)Nc2nccs2)cc1,19.5%,6.5%,/,22.6%[2.33 µM],-9.3%,-4.2%
COc1ccc(CNc2nc3ccccc3n2Cc2ccc(C)cc2)cc1OC,-1.9%,-3.5%,11.1%,79.4µM*,-34.5%,?
CC(=O)NC(C)CCc1ccccc1 (centres undefined),31.1%,3.7%,23.4%,17.9%[59 µM],-7.0%,0.0%
C=CCOc1cccc(CNc2ccc3[nH]c(=O)[nH]c3c2)c1,-25.4%,-17.5%,-14.1%,20µM*,?,?
Cc1cc(C)cc(NC(=O)CSc2nc(-c3ccccc3)c3cc(F)ccc3n2)c1,23.7%,/,/,-2.8%[59 µM],-17.6%,-1.1%
Cc1ccc(NC(=O)NC(=O)CN2CCN(c3ccc(O)cc3)CC2)c(C)c1,70.8µM*,/,50.1µM*,7.94µM*,44.7µM*,?
SMILES,HP1b binding inh,L3MBTL1 block,Sfp inh,G9a block,JMJD2A Tudor,BAZ2B inh
COc1ccc(-n2c(C)cc(/C=C3\C(=N)N4N=C(CC(=O)N5CCOCC5)SC4=NC3=O)c2C)cc1,15.7%,/,-6.0%,-4.8%[0.0925 µM],-34.1%,44.7µM*
CC1=C/C(=C(\c2cc(C)c(O)c(Br)c2)c2ccccc2S(=O)(=O)O)C=C(Br)C1=O,28.2µM*,22.4µM*,44.7µM*,14.1µM*,?,20µM*
O=C(Nc1cccc(C(F)(F)F)c1)c1cccc(NS(=O)(=O)c2ccc(Br)c(C(=O)O)c2)c1,17.1%,3.8%,10.8%,?,-16.1%,-12.8%
Cc1cccc(C)c1Nc1c(-c2ccsc2)nc2ccccn12,?,/,/,14.1µM*,44.7µM*,?
CN1C2CCC1/C(=C\c1ccc(F)cc1)C(=O)/C2=C/c1ccc(F)cc1,2.1%,-14.4%,7.0%,-2.6%,-30.6%,-33.6%
CCOc1ccc(Cn2c(CNS(=O)(=O)c3cccs3)nc3cccnc32)cc1,28.2%[57 µM],/,/,37.3%[59 µM],-9.0%,4.8%
CCN1C(=O)N/C(=C/c2ccc(C)o2)C1=O,16.6%,-16.4%,-96.6%,?,-31.4%,-34.7%
O=C(NNc1ccccc1F)c1ccccc1,40.0%,4.9%,-0.8%,28.2µM*,-11.0%,1.8%
CC(=O)Nc1c(C)nn(-c2ccccc2)c1N1CCC(C(=O)NCc2ccc(F)cc2)CC1,27.7%[57 µM],/,/,4.2%[59 µM],1.3%,4.1%
COC(=O)[C@@]1(Cc2ccc(F)cc2)[C@H]2c3cc(C(=O)N(C)C)n(CCc4ccc(OC)c(Br)c4)c3C[C@H]2CN1C(=O)c1ccccc1,1.3%,-4.5%,26.7%,25.1µM*,?,?
CCN(CCNC(=O)c1cccc(N2CCCC2=O)c1)c1ccccc1,13.9%,/,21.4%,50.1µM*,-11.3%,-26.8%
O=C(CCS(=O)(=O)c1cccc2nonc12)NC1CCCCCC1,16.0%,/,-0.1%,-8.0%[2.33 µM],-21.5%,1.6%
Cn1c(SCC(=O)O)nc2sc3c(c2c1=O)CCC3,26.2%,3.8%,15.8%,-4.7%[59 µM],-22.3%,-4.7%
O=C(O)c1ccc(NS(=O)(=O)c2cc(Cl)ccc2Cl)cc1,46.8%,6.4%,10.3%,-4.7%,0.7%,-19.6%
CN(Cc1cc(=O)n2ccsc2n1)c1ccccc1,40.4%,26.8%,?,0.0%[59 µM],-6.9%,0.9%
Oc1ccccc1/C=N/n1c(COc2ccccc2)n[nH]c1=S,?,/,?,2.51µM*,79.4µM*,-34.8%
CCOc1ccccc1NC(=O)COC(=O)C1CC(=O)N(c2c(C)cccc2C)C1 (centres undefined),-21.3%,/,13.7%,56.2µM*,1.4%,-26.7%
NC(=S)Nc1cccc(F)c1,15.3%,-4.6%,8.4%,?,-2.1%,-10.3%
O=c1[nH]c(=O)c2nnc(N/N=C/c3ccccc3F)nc2[nH]1,43.5%,/,-17.6%,-5.2%,-16.4%,-1.2%
Cc1onc(C(=O)Nc2sc3c(c2C#N)CCCC3)c1[N+](=O)[O-],-7.5%,/,50.1µM*,44.7µM*,-20.0%,-64.8%
CC[C@H](C)[C@H](NC(=O)[C@H](CCC(=O)O)NC(=O)CNC(=O)[C@@H](NC(=O)[C@H](CCC(=O)O)NC(=O)[C@H](CCC(=O)O)NC(=O)[C@H](CC(C)C)NC(=O)CNC(=O)[C@@H]1CCCN1C(=O)[C@H](CCC(=O)O)NC(=O)[C@@H](N)[C@@H](C)O)C(C)C)C(=O)N[C@@H](CCC(=O)O)C(=O)N[C@@H](CCC(N)=O)C(=O)N[C@@H](CCCCN)C(=O)N[C@@H](CCC(N)=O)C(=O)N[C@@H](CC(C)C)C(=O)N[C@@H](CCC(N)=O)C(=O)O,/,/,-7.2%,/,/,/
